# Assay results: PubChem BioAssay
# Calls of active or inactive are those of the source. Unless noted, the rule behind the calls is not given here.
# Experiments:
# [1] = test system: XIP peptide (Xip251-270) binding; assay: small-molecule binders of XIP peptide, primary screen, biochemical, small-molecule microarray, fluorescence 635/667 nm, 0.1 µg/mL protein (AID 1182); conditions: fluorescent protein binding, 635 nm, higher = more signal, called active from +8 up or from −8 down
# XIP peptide (Xip251-270) = assay: small-molecule binders of XIP peptide, primary screen, biochemical, small-molecule microarray, fluorescence 635/667 nm, 0.5 µg/mL protein (AID 1183); conditions: small-molecule microarray binding, fluorescence 635 nm; higher = more signal
# [2] = Plasmodium falciparum growth inhibition, primary screen, strain 3D7, DAPI fluorescence, 100 nL (AID 1184);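 note: parasites grown inside human red blood cells in medium with human serum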; conditions: P. falciparum 3D7 growth, 3 d, higher = more signal
# [3] = biological target: Homeobox protein Hox-A13 (Mus musculus) (UniProt Q62424); assay: inhibitors of HoxA13-DNA binding, primary screen, biochemical, fluorescence polarization, labeled oligonucleotide (AID 1185); conditions: 15 min, higher = more signal, called active from +8 up or from −8 down
# [4] = inhibitors of hydroxyurea-induced Chk1 phosphorylation, primary screen, imaging, HeLa, phospho-Chk1 antibody, percent positive cells (AID 1186); conditions: hydroxyurea-induced phospho-Chk1 immunofluorescence imaging, higher = more signal
# [5] = inhibitors of hydroxyurea-induced Chk1 phosphorylation, primary screen, imaging, HeLa, phospho-Chk1 nuclear intensity (AID 1187); conditions: hydroxyurea-induced phospho-Chk1 immunofluorescence imaging, higher = more signal
# Sequence of Homeobox protein Hox-A13 (Mus musculus) (Q62424 whole entry, looked up): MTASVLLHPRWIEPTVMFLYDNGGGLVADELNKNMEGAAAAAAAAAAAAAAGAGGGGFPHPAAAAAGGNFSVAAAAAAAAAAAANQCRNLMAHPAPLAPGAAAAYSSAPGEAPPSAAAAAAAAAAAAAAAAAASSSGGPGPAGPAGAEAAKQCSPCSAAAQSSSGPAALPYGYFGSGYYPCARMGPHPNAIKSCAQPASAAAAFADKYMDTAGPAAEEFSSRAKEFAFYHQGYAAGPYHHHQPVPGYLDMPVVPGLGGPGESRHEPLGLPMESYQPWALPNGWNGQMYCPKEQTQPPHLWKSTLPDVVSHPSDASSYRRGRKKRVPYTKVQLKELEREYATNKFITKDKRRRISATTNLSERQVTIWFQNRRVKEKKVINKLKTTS
SMILES,composite z-score [1],composite z-score (XIP peptide (Xip251-270)),z-score [2],z-score [3],z-score [4],z-score [5]
CCOC(=O)C[C@H]1[C@H](OC(=O)c2ccc(-c3ccccc3)cc2)[C@@H](NC(=O)c2ccccc2)c2cc(OCCCO)ccc2N1C(=O)c1ccc2ccccc2n1,0.304 (inactive),0.0388,1.24,-1.19 (inactive),-0.0348 (inactive),-0.234 (inactive)
N#Cc1ccc(C(O)C2C=CC3C(=O)N(c4ccccc4)C(=O)C3N2Nc2ccccc2F)cc1 (stereo not given),0.339 (inactive),0.749,-0.85,-3.57 (inactive),-0.395 (inactive),-0.0743 (inactive)
C=C(CCCC)/C(=C/C[C@@H](OC(C)=O)c1cccc(OCCO)c1)c1cnc2ccccc2c1,-0.276 (inactive),0.114,-2.99,-4.61 (inactive),-0.24 (inactive),-0.359 (inactive)
COc1cc2c(cc1O)C(c1cccs1)N(Cc1cccc(OC(F)(F)F)c1)CC2 (stereo not given),1.78 (inactive),0.775,-1.9,-2.17 (inactive),-1.02 (inactive),-2.12 (inactive)
O=C1[C@H]2C=C(Br)[C@H](C[C@@H]2OCCCCCCO)[C@@]12CO2,-0.358 (inactive),-0.777,-0.355,-1.84 (inactive),0.73 (inactive),0.231 (inactive)
NC(=O)N1C(=O)C2C(C1=O)C1C=C(CCCO)C2C(C2CC2)N1Cc1cc2c(cc1Br)OCO2 (stereo not given),-0.0845 (inactive),-0.102,1.74,-7.26 (inactive),0.207 (inactive),0.727 (inactive)
O=C1OCCC=C[C@H]2OC34C=CCN(CCN5CCOCC5)C(=O)[C@H]3N(CCCCCO)C(=O)[C@@H]4C12 (stereo not given in full),0.272 (inactive),0.348,0.124,-5.57 (inactive),0.139 (inactive),0.357 (inactive)
CCOC(=O)C[C@H]1[C@H](OC(=O)c2ccc(C(=O)c3ccccc3)cc2)[C@@H](NC(=O)Cc2ccc(OC)cc2)c2cc(OCCCO)ccc2N1C(=O)c1ccc2ccccc2n1,0.845 (inactive),0.172,-0.129,-1.9 (inactive),0.112 (inactive),-0.189 (inactive)
COC(=O)c1c(CC[C@@H](CO)NC(=O)N[C@H](Cc2ccccc2)Cn2cc(-c3ccccn3)nn2)oc(C(C)=O)c1C(=O)OC,0.593 (inactive),0.0667,0.0007,-4.84 (inactive),0.269 (inactive),0.15 (inactive)
COc1ccc(C(=O)Nc2ccc(CN3C(=O)[C@]4(O[C@H](CC(=O)N5CCC[C@H]5CO)[C@@H]([Si](C)(C)c5ccc(OC)cc5)[C@@H]4C)c4ccccc43)cc2)cc1,0.731 (inactive),0.76,0.0279,-2.62 (inactive),0.303 (inactive),0.493 (inactive)
CO[C@H]1O[C@H](CO)[C@@H](OC(=O)Nc2ccc(Oc3ccccc3)cc2)[C@H](OC(=O)Nc2ccc3c(c2)OCO3)[C@@H]1OC(=O)Nc1ccc2c(c1)OCO2,0.23 (inactive),0.863,-2.05,-6.43 (inactive),0.126 (inactive),0.561 (inactive)
CCCC[C@H]1C[C@@H]1[C@@H]1N(P(=O)(c2ccccc2)c2ccccc2)C[C@@](O)(c2ccccc2)CC12CC2,-0.0646 (inactive),-0.0749,-1.22,-2.37 (inactive),0.0682 (inactive),0.228 (inactive)
C[N+](C)(C)CCCC[C@@H]1NC(=O)[C@@H]2C[C@H](C(=O)NCCCCCN)[C@H](c3ccc(O)cc3)N2C1=O,0.941 (inactive),0.831,0.117,-0.32 (inactive),-0.661 (inactive),-0.154 (inactive)
C=C(CCCC)C(=O)CC[C@@H](OC(C)=O)c1ccc(CO)o1,0.247 (inactive),0.337,-0.201,-3.66 (inactive),0.593 (inactive),0.245 (inactive)
[N-]=[N+]=Nc1ccccc1C[C@@]1(C(=O)N2CCCCC2)N=C(c2ccc(OCCCO)cc2)O[C@@H]1c1ccccc1N=[N+]=[N-],0.973 (inactive),0.0553,-2.42,-4.67 (inactive),-0.425 (inactive),-0.286 (inactive)
O=C1O[C@H](c2ccccc2)[C@H](c2ccccc2)N2[C@H]1[C@@H](C(=O)N1CCN(c3ncccn3)CC1)[C@]1(C(=O)Nc3ccc(C#CC4=CCCCC4)cc31)[C@H]2c1ccccc1OCCO,0.263 (inactive),0.938,-2.09,1.87 (inactive),0.28 (inactive),0.188 (inactive)
CCCC(=O)N(CCc1c[nH]c2ccccc12)[C@@H]1CC(C(=O)NCCO)=C[C@H](Oc2c(I)cc(CO)cc2OC)[C@H]1O,-0.131 (inactive),0.289,-0.373,-7.89 (inactive),-1.51 (inactive),-2.68 (inactive)
COCCCNC(=O)[C@@]1(Cc2ccccc2)N=C(c2ccc(OCCCO)cc2)O[C@H]1c1ccccc1CN=[N+]=[N-],0.596 (inactive),0.801,-2.62,-3.07 (inactive),0.0048 (inactive),-0.194 (inactive)
[N-]=[N+]=Nc1ccccc1C[C@]1(C(=O)NCc2ccccc2)N=C(c2ccc(OCCCO)cc2)O[C@H]1c1ccccc1N=[N+]=[N-],-0.12 (inactive),0.681,-2.32,0.69 (inactive),-0.231 (inactive),-0.741 (inactive)
O=C(CS)NCCCCCNC(=O)[C@H]1C[C@H]2C(=O)NCC(=O)N2[C@H]1c1cccc(OCCO)c1,-0.109 (inactive),0.388,1.01,-1.67 (inactive),-0.56 (inactive),-0.321 (inactive)
